Experimental findings from PubChem BioAssay (Tox21) are described below.

Values joined by “and” are separate entries in the source; they are usually repeats but may differ in a detail not shown here. Identical values can stand only once. Records with an inconclusive call do not appear. A structure can be active in one record and inactive in another. Active and inactive are the calls of the source. Unless noted, the call rests on the fitted dose curve; in most records, active means well fitted curve in the direction sought with a large enough effect in the repeat runs; inconclusive means weak or mixed curves; inactive means no such curve, though single readings can be large; an effect the other way counts as inactive or inconclusive.

Experiment [1] can be described thus: qHTS assay to identify aromatase inhibitors - cell viability counter screen (AID 743084).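 Further: cells stimulated with testosterone during compound exposure; nearly all actives have a fitted effect of over 55% in size.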
Experiment [2] deals with Aryl hydrocarbon receptor (Homo sapiens) (UniProt P35869). Nature of the experiment: qHTS assay to identify small molecule that activate the aryl hydrocarbon receptor (AhR) signaling pathway (AID 743085).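 Further: HG2L7.5c1 human HepG2 liver cells with stably integrated DRE-driven firefly reporter; series mostly up to about 70 µM; nearly all actives have a fitted effect of over 15% in size.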 An outline of the steps: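 Compounds were tested in HepG2 hepatocellular carcinoma cells harbouring a stably integrated luciferase gene under control of 20 DREs. Increased reporter signal after 24 h treatment at 37C was taken as AhR activation.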
Aryl hydrocarbon receptor (Homo sapiens), sequence (P35869 whole entry, looked up): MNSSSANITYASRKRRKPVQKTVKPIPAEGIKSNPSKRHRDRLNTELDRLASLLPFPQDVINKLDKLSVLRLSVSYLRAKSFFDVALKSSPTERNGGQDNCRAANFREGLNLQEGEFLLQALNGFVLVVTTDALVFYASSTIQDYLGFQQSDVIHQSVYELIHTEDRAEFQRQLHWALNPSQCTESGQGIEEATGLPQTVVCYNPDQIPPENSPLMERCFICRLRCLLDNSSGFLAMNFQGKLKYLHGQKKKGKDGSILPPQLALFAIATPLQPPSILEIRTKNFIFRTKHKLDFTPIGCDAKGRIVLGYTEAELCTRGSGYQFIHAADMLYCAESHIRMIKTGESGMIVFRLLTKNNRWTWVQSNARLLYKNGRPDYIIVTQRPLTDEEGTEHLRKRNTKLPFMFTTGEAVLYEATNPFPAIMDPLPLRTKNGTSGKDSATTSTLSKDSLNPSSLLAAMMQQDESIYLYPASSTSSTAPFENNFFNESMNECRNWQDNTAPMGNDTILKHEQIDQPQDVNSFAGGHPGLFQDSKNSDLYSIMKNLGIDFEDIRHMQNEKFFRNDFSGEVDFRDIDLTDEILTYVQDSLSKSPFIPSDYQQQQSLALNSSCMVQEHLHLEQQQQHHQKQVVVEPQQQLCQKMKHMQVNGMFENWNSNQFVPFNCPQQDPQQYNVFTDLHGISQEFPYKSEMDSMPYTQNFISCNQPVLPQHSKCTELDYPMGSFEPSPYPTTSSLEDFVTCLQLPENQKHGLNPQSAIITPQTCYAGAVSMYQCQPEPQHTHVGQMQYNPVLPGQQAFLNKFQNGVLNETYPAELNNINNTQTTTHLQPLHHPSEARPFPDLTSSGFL
A general note: In qHTS, concentration-response curves come from the screen itself.

Experiment [3] in a line: qHTS assay to identify small molecule that activate the aryl hydrocarbon receptor (AhR) signaling pathway - cell viability counter screen (AID 743086). Further: series mostly up to about 70 µM; nearly all actives have a fitted effect of over 45% in size. An outline of the steps: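 Cytotoxicity counter screen: CellTiter-Fluor signal (30 min, 37 C) in 4000 HepG2 cells/well carrying the DRE-luciferase reporter, following 24 h compound exposure at 37 C.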
A short description of experiment [4]: qHTS assay to identify small molecule antagonists of the peroxisome proliferator-activated receptor gamma (PPARg) signaling pathway - cell viability counter screen (AID 743194). Further: nearly all actives have a fitted effect of over 55% in size. An outline of the steps: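 Viability was measured as CellTiter-Glo luminescence in GeneBLAzer PPARg UAS-bla HEK293H cells. These cells had been exposed 17 h at 37 C to compounds together with rosiglitazone at 50 nM final, with the beta-lactamase readout taken in the same wells.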

A short description of experiment [5]: qHTS assay for small molecule agonists of the antioxidant response element (ARE) signaling pathway (AID 743202; active means well fitted activation curve with a large enough effect in the signal ratio in the repeat runs, not every such curve was filed as active; the % refers to the signal ratio). The gist of the method: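 Quantitative high-throughput format in HepG2 cells bearing an integrated ARE-beta-lactamase reporter. Compound exposure lasted 16 h at 37 C, and fluorescence was read 2 h after adding LiveBLAzer B/G substrate at room temperature.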

Experiment [6] in a line: qHTS assay for small molecule agonists of the antioxidant response element (ARE) signaling pathway - cell viability counter screen (AID 743203; calls by dose curve; further: nearly all actives have a fitted effect of over 55% in size; further: potency means the concentration at half of the fitted maximal effect). An outline of the steps: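 ARE-bla HepG2 cells were plated, rested 5 h at 37C/5% CO2, then exposed to compounds in DMSO for 16 h. Viability was read as CellTiter-Glo luminescence after 30 min at room temperature, in the same wells as the ARE screen.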

Experiment [7] is described as follows: qHTS assay for small molecule activators of the heat shock response signaling pathway - cell viability counter screen (AID 743209). Further: nearly all actives have a fitted effect of over 50% in size. An outline of the steps:
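HSE-bla HeLa cells plated overnight, then exposed to Tox21 compounds (23 nL in DMSO) for 5 h at 37 C. After the bla reporter read, CellTiter-Glo was added in the same wells and luminescence read after 30 min at room temperature.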

The nature of experiment [8]: qHTS assay for small molecule activators of the heat shock response signaling pathway (AID 743210; active means well fitted activation curve with a large enough effect in the signal ratio in the repeat runs, with a control signal flat, not every such curve was filed as active; the % refers to the signal ratio;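 further: HeLa cells with beta-lactamase reporter driven by heat shock elements; series mostly up to about 63 µM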). An outline of the steps:
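HeLa HSE-bla cells, overnight plating; cpd in DMSO 5 h, 37 C; LiveBLAzer B/G FRET substrate 2.5 h RT; fluorescence intensity read.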

Experiment [9] is described as follows: qHTS assay to identify small molecule agonists of the peroxisome proliferator-activated receptor delta (PPARd) signaling pathway - cell viability counter screen (AID 743211). Further: nearly all actives have a fitted effect of over 55% in size. The gist of the method:
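Counter screen for cytotoxicity run in parallel with the PPARd reporter screen. Beta-lactamase reporter HEK293H cells exposed to compounds 17 h; ATP-based CellTiter-Glo luminescence quantified viability.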

Experiment [10] in a line: qHTS assay to identify small molecule antagonists of the peroxisome proliferator-activated receptor delta (PPARd) signaling pathway - cell viability counter screen (AID 743213). Further: nearly all actives have a fitted effect of over 50% in size. Further: potency means the concentration at half of the fitted maximal effect. The gist of the method: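 Cytotoxicity counter screen: CellTiter-Glo luminescence read 30 min after addition, in the same wells as the reporter assay. There, PPARd UAS-bla HEK293H cells (3000/well) were treated 17 h at 37 C with compound and 300 nM L165041.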

In experiment [11] the target is Bile acid receptor (Homo sapiens) (UniProt Q96RI1). Nature of the experiment: qHTS assay to identify small molecule antagonists of the farnesoid-X-receptor (FXR) signaling pathway (AID 743217; active means well fitted inhibition curve with a large enough effect in the signal ratio in the repeat runs, not every such curve was filed as active; the % refers to the signal ratio). An outline of the steps:
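FXR-UAS-bla HEK 293T cells (beta-lactamase reporter) given compound plus chenodeoxycholic acid (50 uM final), 16 h at 37C. LiveBLAzer B/G FRET substrate added for 2 h at room temperature; fluorescence read.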

Experiment [12] can be described thus: qHTS assay to identify small molecule agonists of the farnesoid-X-receptor (FXR) signaling pathway - cell viability counter screen (AID 743218). Further: nearly all actives have a fitted effect of over 45% in size. Further: potency means the concentration at half of the fitted maximal effect. The gist of the method: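 FXR-UAS-bla HEK 293T cells exposed to compounds for 16 h at 37C. Cytotoxicity read in the same wells by CellTiter-Glo luminescence after 30 min at room temperature, following the beta-lactamase FRET read.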

In experiment [13] the target is Bile acid receptor (Homo sapiens) (UniProt Q96RI1). Kind of experiment: qHTS assay to identify small molecule agonists of the farnesoid-X-receptor (FXR) signaling pathway (AID 743220; active means well fitted activation curve with a large enough effect in the signal ratio in the repeat runs, not every such curve was filed as active; the % refers to the signal ratio). An outline of the steps: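 Beta-lactamase reporter under UAS control in GeneBLAzer FXR HEK 293T cells (5000/well) measured with LiveBLAzer FRET substrate after 2 h at room temperature. Compound exposure lasted 16 h at 37C.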
Bile acid receptor (Homo sapiens), sequence (Q96RI1 whole entry, looked up): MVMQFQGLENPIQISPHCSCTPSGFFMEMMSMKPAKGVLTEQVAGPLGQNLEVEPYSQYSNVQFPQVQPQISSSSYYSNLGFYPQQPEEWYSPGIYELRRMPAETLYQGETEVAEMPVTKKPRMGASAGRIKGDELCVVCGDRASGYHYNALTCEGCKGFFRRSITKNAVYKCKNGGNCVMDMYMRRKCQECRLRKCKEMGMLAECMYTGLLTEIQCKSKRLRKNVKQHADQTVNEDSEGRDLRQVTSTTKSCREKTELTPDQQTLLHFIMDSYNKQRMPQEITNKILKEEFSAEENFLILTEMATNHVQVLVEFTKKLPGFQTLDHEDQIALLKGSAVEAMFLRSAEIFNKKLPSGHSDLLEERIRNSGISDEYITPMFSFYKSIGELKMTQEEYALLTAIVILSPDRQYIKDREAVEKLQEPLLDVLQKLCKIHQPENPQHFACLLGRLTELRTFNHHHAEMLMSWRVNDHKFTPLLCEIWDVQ

The target in experiment [14] is Peroxisome proliferator-activated receptor delta (Homo sapiens) (UniProt Q03181). Kind of experiment: qHTS assay to identify small molecule agonists of the peroxisome proliferator-activated receptor delta (PPARd) signaling pathway (AID 743212; calls by dose curve). The gist of the method:
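HEK293H PPARd-bla cells; 5 h preincubation 37 C/5% CO2; compound (DMSO) 37 C; LiveBLAzer B/G FRET substrate 2 h RT; fluorescence intensity.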

For experiment [15] the target is unchanged. Nature of the experiment: qHTS assay to identify small molecule antagonists of the peroxisome proliferator-activated receptor delta (PPARd) signaling pathway (AID 743215; active means well fitted inhibition curve with a large enough effect in the signal ratio in the repeat runs, not every such curve was filed as active; the % refers to the signal ratio;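 further: cells stimulated with agonist L165041 at 300 nM final during compound exposure; series mostly up to about 62 µM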). An outline of the steps: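 PPARd-bla HEK293H cells (UAS-bla reporter) preincubated 5 h, then given compound plus 300 nM final L165041 agonist for 17 h at 37 C. Beta-lactamase activity read by LiveBLAzer B/G FRET substrate fluorescence after 2 h at room temperature.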

Experiment [16] can be described thus: qHTS assay to identify small molecule antagonists of the farnesoid-X-receptor (FXR) signaling pathway - cell viability counter screen (AID 743221; active means well fitted cell-killing curve with a large enough effect in the repeat runs, not every such curve was filed as active; further: nearly all actives have a fitted effect of over 50% in size). An outline of the steps: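 Multiplexed counter screen: viability of FXR-bla HEK 293T cells under agonist stimulation by chenodeoxycholic acid (50 uM, final) and test compound for 16 h at 37 C, measured by CellTiter-Glo luminescence in the reporter wells.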

Experiment [17] concerns the target Vitamin D3 receptor (Homo sapiens) (UniProt P11473). Nature of the experiment: qHTS assay to identify small molecule agonists of the vitamin D receptor (VDR) signaling pathway (AID 743222; calls by dose curve). An outline of the steps: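 VDR-bla cells plated 4 h at 37 C, then exposed to compounds for 16 h at 37 C. Beta-lactamase reporter activity measured by fluorescence after 2 h room-temperature loading with LiveBLAzer B/G FRET substrate.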

Experiment [18] has the same target. Kind of experiment: qHTS assay to identify small molecule antagonists of the vitamin D receptor (VDR) signaling pathway (AID 743223; active means well fitted inhibition curve with a large enough effect in the signal ratio in the repeat runs, not every such curve was filed as active; the % refers to the signal ratio). An outline of the steps: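 Cells carrying a VDR-driven beta-lactamase reporter (VDR-bla) were co-treated with compound and 3 nM final 1alpha,25-dihydroxyvitamin D3 for 16 h at 37C; reporter activity was measured as FRET substrate fluorescence after 2 h at room temperature.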

The target in experiment [19] is Peroxisome proliferator-activated receptor gamma (Homo sapiens) (UniProt P37231). Kind of experiment: qHTS assay to identify small molecule agonists of the peroxisome proliferator-activated receptor gamma (PPARg) signaling pathway (AID 743094; active means well fitted activation curve with a large enough effect in the signal ratio in the repeat runs, not every such curve was filed as active; the % refers to the signal ratio). An outline of the steps:
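GeneBLAzer PPARg UAS-bla HEK293H cells were plated, rested 5 h, then exposed to compounds for 17 h at 37C. Beta-lactamase activity was read by LiveBLAzer B/G FRET substrate fluorescence after 1 h at room temperature.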

For experiment [20] the target is unchanged. Kind of experiment: qHTS assay to identify small molecule antagonists of the peroxisome proliferator-activated receptor gamma (PPARg) signaling pathway (AID 743191; calls by dose curve; further: nearly all actives have a fitted effect of over 30% in size; further: potency means the concentration at half of the fitted maximal effect). An outline of the steps:
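Beta-lactamase reporter under UAS control in HEK293H PPARg-bla cells; compound treatment 17 h at 37C. Read-out: fluorescence intensity after 1 h room-temperature incubation with LiveBLAzer B/G FRET substrate.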

Peroxisome proliferator-activated receptor gamma (Homo sapiens), sequence (P37231 whole entry, looked up): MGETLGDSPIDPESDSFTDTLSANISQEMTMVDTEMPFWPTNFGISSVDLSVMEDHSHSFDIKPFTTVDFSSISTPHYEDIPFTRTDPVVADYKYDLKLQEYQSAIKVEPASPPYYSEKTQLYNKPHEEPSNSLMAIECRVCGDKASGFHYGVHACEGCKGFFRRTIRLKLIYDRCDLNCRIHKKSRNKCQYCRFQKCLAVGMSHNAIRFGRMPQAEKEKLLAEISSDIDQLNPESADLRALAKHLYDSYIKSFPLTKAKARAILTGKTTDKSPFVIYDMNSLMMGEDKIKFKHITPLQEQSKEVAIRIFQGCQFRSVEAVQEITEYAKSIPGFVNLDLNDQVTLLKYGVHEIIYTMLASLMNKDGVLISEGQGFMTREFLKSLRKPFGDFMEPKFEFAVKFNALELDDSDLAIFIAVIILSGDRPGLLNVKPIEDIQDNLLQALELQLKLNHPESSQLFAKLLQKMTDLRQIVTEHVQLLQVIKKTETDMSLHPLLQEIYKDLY
Peroxisome proliferator-activated receptor delta (Homo sapiens), sequence (Q03181 whole entry, looked up): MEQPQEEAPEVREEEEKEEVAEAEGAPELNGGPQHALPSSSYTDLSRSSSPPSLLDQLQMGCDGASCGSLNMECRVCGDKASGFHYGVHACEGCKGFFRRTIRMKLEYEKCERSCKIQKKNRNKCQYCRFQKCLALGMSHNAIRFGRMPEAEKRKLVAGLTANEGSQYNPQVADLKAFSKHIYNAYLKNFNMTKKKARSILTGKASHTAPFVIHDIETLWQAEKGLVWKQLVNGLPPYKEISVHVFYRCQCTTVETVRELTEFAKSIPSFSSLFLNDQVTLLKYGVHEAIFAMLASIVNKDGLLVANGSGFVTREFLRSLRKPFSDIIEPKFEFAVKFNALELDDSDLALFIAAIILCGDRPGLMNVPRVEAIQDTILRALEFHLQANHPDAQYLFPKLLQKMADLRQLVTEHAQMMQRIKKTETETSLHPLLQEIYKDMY
Vitamin D3 receptor (Homo sapiens), sequence (P11473 whole entry, looked up): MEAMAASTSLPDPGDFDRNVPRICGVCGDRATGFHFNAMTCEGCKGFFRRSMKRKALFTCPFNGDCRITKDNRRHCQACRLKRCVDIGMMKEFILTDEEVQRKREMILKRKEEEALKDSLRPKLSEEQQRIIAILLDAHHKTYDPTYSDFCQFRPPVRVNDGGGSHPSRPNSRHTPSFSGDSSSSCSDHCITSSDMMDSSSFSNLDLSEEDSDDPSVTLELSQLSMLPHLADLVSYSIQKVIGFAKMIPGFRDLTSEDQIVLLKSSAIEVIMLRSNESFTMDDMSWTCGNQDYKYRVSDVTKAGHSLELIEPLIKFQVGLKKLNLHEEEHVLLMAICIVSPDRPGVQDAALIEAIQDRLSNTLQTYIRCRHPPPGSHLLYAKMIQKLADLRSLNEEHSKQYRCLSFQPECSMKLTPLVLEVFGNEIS

As for `CCCCCCOCCOCCO`, the Potency entry in [1], in experiment [2], in experiment [3], in [4], in [5] and in [6] was “inactive” throughout. Moreover, the Potency entry in experiment [7], in experiment [9], in experiment [10], in experiment [11] and in [12] was “inactive” each time. In addition, the compound was classed as inactive in [8] and in experiment [13].
On to `NCCOCCO`, for which the Potency result in [1], in [2], in [3], in [4], in experiment [5] and in experiment [6] was “inactive” throughout. In addition, the Potency result in experiment [7], in experiment [9], in experiment [10], in experiment [11], in experiment [12] and in experiment [16] was “inactive” each time. Further, the outcome in experiment [8], in [14], in [15], in experiment [13], in experiment [17] and in [18] was inactive.
Regarding `O=C(CCCN1CCC(O)(c2ccc(Cl)cc2)CC1)c1ccc(F)cc1`, the Potency entry in experiment [1], in experiment [2], in experiment [3], in experiment [7] and in experiment [11] was “inactive” throughout. The Potency in experiment [6] was 54.5 µM (active) and inactive; in experiment [10], 30.9 µM (active) and 21.1 µM (active); in [12], 30.9 µM (active) and inactive. Besides, the compound was called inactive in experiment [13].
For `COC(=O)CC(=O)OC`, the Potency result in experiment [1], in experiment [3], in experiment [20], in [4], in experiment [5] and in [6] was “inactive” throughout. Besides, the Potency result in experiment [7], in [9], in [10], in [12] and in experiment [16] was “inactive” each time. The outcome in [19], in experiment [8], in experiment [14], in [15], in experiment [17] and in experiment [18] was inactive.
For the compound `C/C=C/C(=O)N(CC)c1ccccc1C`, the Potency result in experiment [1], in [3], in experiment [20], in experiment [4], in experiment [5] and in [6] was “inactive” each time. The Potency entry in [7], in experiment [9], in experiment [10], in experiment [12] and in [16] was “inactive” throughout. The call in experiment [19], in [8], in experiment [17] and in [18] was inactive.
On to `C[N+](C)(C)CCO`, for which the Potency result in experiment [1], in [2], in experiment [3], in [4], in experiment [5] and in [6] was “inactive” in each case. For the same compound, the Potency result in experiment [7], in [9], in experiment [10], in experiment [12] and in [16] was “inactive” throughout. In addition, the result in experiment [19], in experiment [14], in experiment [15], in experiment [17] and in experiment [18] was inactive.
As for `[O-]/[N+](=N\O)c1ccccc1`, the Potency entry in experiment [1], in [3], in experiment [20], in experiment [4], in [6] and in experiment [7] was “inactive” throughout. The Potency entry in experiment [9], in [10], in experiment [12] and in experiment [16] was “inactive” throughout. Further, the result in experiment [19], in experiment [8], in experiment [14], in experiment [15], in experiment [17] and in experiment [18] was inactive.
Regarding `CCCN1C=CN(C)C1`, the Potency result in experiment [1], in experiment [2], in experiment [3], in [5], in experiment [6] and in experiment [7] was “inactive” in each case. Also, the Potency entry in [9], in experiment [10], in experiment [11], in experiment [12] and in [16] was “inactive” in each case. The compound was called inactive in [14], in [15], in experiment [13], in experiment [17] and in experiment [18].
In the case of `Cc1cccc(Nc2ccccc2C(=O)O)c1C`, the Potency result in experiment [1], in experiment [2], in experiment [3], in [6], in [7] and in experiment [9] was “inactive” in each case. Moreover, the Potency entry in experiment [10], in experiment [12] and in experiment [16] was “inactive” throughout. Further, the Potency in experiment [20] was 43.6 µM (active). Further, the outcome in [8] and in experiment [15] was inactive.
